This note sets out measurements from PubChem BioAssay (Tox21).

A number with no mark means an inactive call. Results filed as inconclusive are left out. The source made the active and inactive calls. Unless noted, the call rests on the fitted dose curve; in most records, active means well fitted curve in the direction sought with a large enough effect in the repeat runs; inconclusive means weak or mixed curves; inactive means no such curve, though single readings can be large; an effect the other way counts as inactive or inconclusive.

Assay [1] can be described thus: A CellTox Green Cytotoxicity Assay to monitor cytotoxicity in HepG2 cells - 32 hour (AID 1224883). Further: nearly all actives have a fitted effect of over 50% in size. Put shortly:
(§1)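 Read-out is fluorescence of a cyanine dye excluded from live cells that stains DNA of dead HepG2 cells, with signal proportional to cytotoxicity. Plates were read at 0, 8, 16, 24, 32 and 40 h after compound addition.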

A short description of assay [2]: qHTS RealTime-Glo MT Cell Viability Assay in HepG2 cells - 16 hour (AID 1224885). Further: nearly all actives have a fitted effect of over 50% in size. Put shortly:
(§2)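 Cell number in HepG2 cultures estimated from NanoLuc luminescence generated by metabolic reduction of a prosubstrate by living cells. The homogeneous, nonlytic format allowed repeated reads at 0, 8, 16, 24, 32 and 40 h of compound exposure.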

A short description of assay [3]: qHTS RealTime-Glo MT Cell Viability Assay in HEK293 cells - 24 hour (AID 1224886). Further: top concentration of the series differs between compounds; nearly all actives have a fitted effect of over 50% in size. Put shortly:
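Homogeneous bioluminescent viability format in HEK293 cells (600 cells/well). Following 5 h at 37 C/5% CO2, 23 nL compound was pintooled; the signal was measured repeatedly during 40 h incubation.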

Assay [4] is described as follows: qHTS RealTime-Glo MT Cell Viability Assay in HEK293 cells - 8 hour (AID 1224887). Further: top concentration of the series differs between compounds; nearly all actives have a fitted effect of over 50% in size. The method, boiled down: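 Cells were seeded together with NanoLuc luciferase and a prosubstrate that viable cells reduce to a luciferase substrate. After a 5 h incubation at 37 C/5% CO2, compounds were added and luminescence was measured repeatedly during 40 h of treatment.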
On the technique in general: In qHTS, concentration-response curves come from the screen itself.

The nature of assay [5]: A CellTox Green Cytotoxicity Assay to monitor cytotoxicity in HEK293 cells - 16 hour (AID 1224888). Further: nearly all actives have a fitted effect of over 35% in size. Put shortly: (§3)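 Nonlytic real-time cytotoxicity: HEK293 + CellTox Green reagent plated, 5 h preincubation, pintool compound addition (23 nL in DMSO), 37 C for 40 h, fluorescence measured at successive time points.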
A short description of assay [6]: qHTS RealTime-Glo MT Cell Viability Assay in HepG2 cells - 0 hour (AID 1224889). Further: nearly all actives have a fitted effect of over 50% in size. The method, boiled down:
as §2

The nature of assay [7]: A CellTox Green Cytotoxicity Assay to monitor cytotoxicity in HepG2 cells - 8 hour (AID 1224890). Further: nearly all actives have a fitted effect of over 45% in size. The method, boiled down:
as §1

Assay [8] in a line: qHTS assay to identify small molecule antagonists of the estrogen receptor alpha (ER-alpha) signaling pathway using the BG1 cell line in the presence of 0.1 nM 17-beta-estradiol - cell viability counter screen (AID 1259241). Further: nearly all actives have a fitted effect of over 40% in size. Put shortly: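 VM7Luc4E2 cells (endogenous full-length ER-alpha, 4xERE-luciferase), cultured 5 days in charcoal-stripped serum, exposed to compounds with 0.1 nM 17beta-estradiol (final) for 22 hr at 37C. Viability read in same wells as live-cell protease fluorescence after 30 min.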

Assay [9] is described as follows: qHTS assay to identify small molecule antagonists of the androgen receptor (AR) signaling pathway using the MDA cell line in the presence of 0.5 nM R1881 - cell viability counter screen (AID 1259242). Further: nearly all actives have a fitted effect of over 45% in size. The method, boiled down:
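Counter screen for cytotoxicity run in the same wells as the AR antagonist reporter screen: MDA-kb2 cells were treated 16 hr with test compounds and 0.5 nM R1881, then live-cell protease activity was measured by fluorescence.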

Assay [10] deals with Estrogen receptor (Homo sapiens) (UniProt P03372). Nature of the assay: qHTS assay to identify small molecule antagonists of the estrogen receptor alpha (ER-alpha) signaling pathway using the BG1 cell line in the presence of 0.1 nM 17-beta-estradiol (AID 1259244). Further: nearly all actives have a fitted effect of over 50% in size. The method, boiled down:
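Cells: VM7Luc4E2, endogenous ER-alpha, 4x ERE-luc stable. Pre-culture 5 d, phenol red-free, charcoal-stripped FBS. Plated 24 h, compound + E2 0.1 nM final, 22 h 37C/5% CO2. Readout ONE-Glo luminescence.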

A short description of assay [11]: qHTS assay to identify small molecule HDAC inhibitors (AID 1259364). Further: nearly all actives have a fitted effect of over 45% in size. Further: potency means the concentration at half of the fitted maximal effect. On activity change, negative = inhibition: top concentration of the series differs between compounds. Put shortly: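 Luminescence from a cell-permeant luminogenic class I/II HDAC substrate reports endogenous deacetylase activity in intact HCT-116 cells treated with compounds for 2 h.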
Assay [12] can be described thus: qHTS assay to identify small molecule agonists of the sonic hedgehog signaling (Shh) pathway - cell viability counter screen (AID 1259366). Further: nearly all actives have a fitted effect of over 50% in size. Put shortly: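 NIH/3T3-derived Gli1-Luc reporter cells, 2,000 per well, received compound after 4 h and were treated about 23 h at 37C. Viability measured in the same wells by CellTiter-Fluor fluorescence after 1 h.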
Assay [13] in a line: qHTS assay to identify small molecule antagonists of the sonic hedgehog signaling (Shh) pathway - cell viability counter screen (AID 1259367). Further: nearly all actives have a fitted effect of over 55% in size. The method, boiled down: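 Seed 3T3 Gli1-Luc cells at 2,000 per well; incubate 4 hr; add compound in DMSO, then conditioned medium; incubate at 37C with 5% CO2; add CellTiter-Fluor after 23 hr; read fluorescence 1 hr later.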
A short description of assay [14]: qHTS assay to identify small molecule agonists of the sonic hedgehog signaling (Shh) pathway (AID 1259368; calls by dose curve;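 further: NIH/3T3-derived 3T3Gli1-Luc cells carrying a stable Gli1-driven firefly luciferase reporter; series mostly up to about 92 µM; nearly all actives have a fitted effect of over 15% in size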). Put shortly:
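3T3Gli1-Luc (NIH/3T3 clone, stable Gli1-Luc); 4 hr pre-incubation, then cpd in DMSO 24 hr, 37 C/5% CO2; luciferase reagent 30 min RT; luminescence.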

Assay [15] can be described thus: qHTS assay to identify small molecule antagonists of the sonic hedgehog signaling (Shh) pathway (AID 1259369; calls by dose curve; further: nearly all actives have a fitted effect of over 45% in size). The method, boiled down:
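3T3Gli1-Luc, conditioned-medium-stimulated, 24hr cpd, 37C/5% CO2; Gli1-driven firefly Luc luminescence after 30min RT with luciferase reagent. Cells plated 4hr before cpd.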

A short description of assay [16]: A CellTox Green Cytotoxicity Assay to monitor cytotoxicity in HEK293 cells - 8 hour (AID 1224884). Further: nearly all actives have a fitted effect of over 35% in size. The method, boiled down:
as §3

Assay [17] deals with Androgen receptor (Homo sapiens) (UniProt P10275). In words: qHTS assay to identify small molecule antagonists of the androgen receptor (AR) signaling pathway using the MDA cell line in the presence of 0.5 nM R1881 (AID 1259243). Further: nearly all actives have a fitted effect of over 50% in size. Put shortly:
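Luciferase luminescence is the read-out: compounds are tested for suppressing 0.5 nM R1881-driven MMTV reporter activity in MDA-kb2 cells after 16 hr at 37C.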

Assay [18] is described as follows: qHTS assay to identify small molecule HDAC inhibitors - cell viability counter screen (AID 1259365). Put shortly: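 Wild-type HCT-116 cells, 1,500/well, cultured overnight, then compound-treated 2 h at 37 C. Viability measured as ATP luminescence with CellTiter-Glo after 30 min at room temperature.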
The nature of assay [19]: qHTS assay to identify small molecule phospholipidosis (PLD) inducers (AID 1259344; active means well fitted curve in the direction sought with a large enough effect; an effect the other way counts as inactive or inconclusive). Put shortly: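 Quantitative HTS in HepG2: compound plus LipidTOX Red dye for 24 h, paraformaldehyde fixation with Hoechst 33342, widefield high-content imaging; amiodarone as positive and DMSO as negative control.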
On the % scale 0 is the no-effect control and ±100 the full control effect.

Chain of Estrogen receptor (Homo sapiens) (P03372 whole entry, looked up): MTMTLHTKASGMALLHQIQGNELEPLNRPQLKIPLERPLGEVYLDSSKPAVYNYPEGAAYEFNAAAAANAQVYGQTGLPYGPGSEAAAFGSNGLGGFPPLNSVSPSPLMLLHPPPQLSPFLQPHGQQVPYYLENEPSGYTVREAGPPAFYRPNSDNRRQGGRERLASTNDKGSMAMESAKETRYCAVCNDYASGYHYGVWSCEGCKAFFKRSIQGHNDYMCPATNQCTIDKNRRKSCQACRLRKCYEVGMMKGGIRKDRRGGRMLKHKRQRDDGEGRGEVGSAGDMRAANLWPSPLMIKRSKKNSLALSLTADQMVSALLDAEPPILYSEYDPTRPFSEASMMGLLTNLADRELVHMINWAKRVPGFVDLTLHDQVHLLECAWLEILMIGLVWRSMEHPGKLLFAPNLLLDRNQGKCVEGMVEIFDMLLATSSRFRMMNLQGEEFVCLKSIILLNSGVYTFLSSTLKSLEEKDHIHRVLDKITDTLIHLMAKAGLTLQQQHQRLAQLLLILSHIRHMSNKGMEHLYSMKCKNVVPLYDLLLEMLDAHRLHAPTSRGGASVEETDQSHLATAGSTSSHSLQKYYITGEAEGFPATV
Chain of Androgen receptor (Homo sapiens) (P10275 whole entry, looked up): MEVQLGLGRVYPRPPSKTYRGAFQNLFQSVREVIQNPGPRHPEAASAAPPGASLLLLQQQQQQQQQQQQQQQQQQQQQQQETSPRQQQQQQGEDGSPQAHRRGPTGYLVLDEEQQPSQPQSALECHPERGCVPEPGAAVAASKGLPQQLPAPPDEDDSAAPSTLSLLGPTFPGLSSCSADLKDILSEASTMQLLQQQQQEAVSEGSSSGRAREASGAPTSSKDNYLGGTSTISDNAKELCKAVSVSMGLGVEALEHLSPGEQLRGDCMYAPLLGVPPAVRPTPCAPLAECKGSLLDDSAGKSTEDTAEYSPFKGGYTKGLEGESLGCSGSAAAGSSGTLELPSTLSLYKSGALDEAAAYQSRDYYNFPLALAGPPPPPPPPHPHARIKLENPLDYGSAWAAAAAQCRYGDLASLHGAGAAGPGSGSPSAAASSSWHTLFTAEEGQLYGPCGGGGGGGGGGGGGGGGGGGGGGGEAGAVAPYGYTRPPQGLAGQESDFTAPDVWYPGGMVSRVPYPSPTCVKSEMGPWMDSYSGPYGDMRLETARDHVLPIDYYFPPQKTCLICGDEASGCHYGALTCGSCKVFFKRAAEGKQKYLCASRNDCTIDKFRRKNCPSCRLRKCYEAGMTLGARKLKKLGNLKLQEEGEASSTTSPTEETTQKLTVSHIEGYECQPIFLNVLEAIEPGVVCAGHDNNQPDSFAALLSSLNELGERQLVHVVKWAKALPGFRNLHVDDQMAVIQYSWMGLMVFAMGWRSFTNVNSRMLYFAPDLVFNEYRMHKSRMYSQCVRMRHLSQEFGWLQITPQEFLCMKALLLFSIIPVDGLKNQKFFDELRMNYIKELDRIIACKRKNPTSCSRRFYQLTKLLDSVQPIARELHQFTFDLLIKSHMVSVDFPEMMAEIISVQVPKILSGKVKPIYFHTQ

Take `CC(C)CCCO`: the Potency entry in [1], in assay [3], in [4], in assay [6], in [11] and in assay [12] was “inactive” in each case. Also, the Potency result in assay [13] and in [15] was “inactive” each time. Also, the molecule was called inactive in [2], in assay [5], in assay [7], in assay [8], in [9] and in assay [10]. Further, the molecule was called inactive in assay [14].

Take `CCCCOCCOC(=O)COc1cc(Cl)c(Cl)cc1Cl`: the Potency result in assay [1], in assay [3], in assay [4], in assay [6], in assay [17] and in [11] was “inactive” throughout. The Potency result in assay [12], in [13] and in assay [15] was “inactive” each time. Moreover, the molecule was classed as inactive in [16], in [5], in assay [7], in assay [8], in assay [9] and in assay [10]. Moreover, the outcome in assay [18] and in assay [14] was inactive.

Turning to `CCCCCCC1CCC(=O)O1` (stereo not given), the Potency result in assay [1], in [3], in [4], in assay [6], in assay [11] and in [12] was “inactive” in each case. In addition, the Potency result in assay [13] and in assay [15] was “inactive” in each case. Moreover, the molecule was classed as inactive in assay [16], in assay [2], in assay [5], in assay [7], in [8] and in [9]. Besides, the result in [18] and in [14] was inactive.

For `CC(C)[C@H]1CC[C@@H](C)CC1=O`, the Potency result in [1], in assay [3], in assay [4], in [6], in assay [11] and in assay [12] was “inactive” each time. The Potency result in [13] and in assay [15] was “inactive” in each case. Also, the result in assay [2], in assay [5], in [7], in assay [9], in assay [18] and in assay [14] was inactive.

Regarding `C[C@H]1C[C@H]2[C@@H]3CCC4=CC(=O)C=C[C@]4(C)[C@H]3C(=O)C[C@]2(C)[C@@]1(O)C(=O)CO`, the Potency entry in [1], in [3], in assay [4], in assay [6], in assay [11] and in assay [12] was “inactive” each time. For the same molecule, the Potency entry in assay [13] and in assay [15] was “inactive” throughout. In addition, the molecule was classed as inactive in [16], in [5], in assay [7], in assay [8], in assay [9] and in assay [10]. Moreover, the molecule was classed as inactive in assay [18] and in [14]. Further, the PLD induction in assay [19] is 2.13% [at 7.66 µM].

For `CN1CCN(c2cc3c(nn2)Oc2ccccc2N3C)CC1`, the results for the cytotoxicity increase in assay [1] and in [7] were -2% [at 15.8 µM] and 1.91% [at 15.8 µM], respectively. For the same molecule, in assay [2], the activity change, negative = cytotoxic was -5.35% [at 15.8 µM]. Also, the activity change, negative = cytotoxicity in assay [3] is -1.39% [at 15.8 µM]; in [4], 0.282% [at 15.8 µM]; in [6] it was -7.1% [at 15.8 µM]; in [8] it was -8.18% [at 19 µM]; in [18], 2.56% [at 19 µM]. In addition, in assay [5], the activity change is -9.75% [at 15.8 µM]. Besides, the results for the viability change, negative = cytotoxic in assay [9], in [12] and in [13] were 0.195% [at 19 µM], 8.2% [at 19 µM] and 0.668% [at 19 µM], respectively. Also, in [19], the molecule was called inactive. For the same molecule, the Potency in assay [11] is 4.61 µM (active). The activity change, negative = inhibition in [15] is -8.36% [at 19 µM].

`CC(=O)N[C@H]1[C@H]([C@H](O)[C@H](O)CO)OC(C(=O)O)=C[C@@H]1N=C(N)N`: the Potency result in [1], in assay [3], in assay [4], in [6], in assay [17] and in [11] was “inactive” each time. Also, the Potency result in [12], in [13] and in assay [15] was “inactive” throughout. The molecule was called inactive in assay [16], in [5], in assay [7], in assay [8], in assay [9] and in [19]. Moreover, the result in [18] and in [14] was inactive.

Regarding `CCCCCCCCCCCCCCCCCCO`, the Potency entry in assay [1], in assay [3], in assay [4], in assay [6], in assay [11] and in assay [12] was “inactive” each time. Moreover, the Potency entry in [15] is “inactive”. The call in assay [16], in assay [2], in [5], in assay [7], in [8] and in assay [9] was inactive. Further, the call in assay [19], in [18] and in assay [14] was inactive.

On to `O=C(O)c1cc(C(=O)O)cc(C(=O)O)c1`, for which the Potency result in assay [1], in assay [3], in assay [4], in assay [6], in [11] and in [12] was “inactive” in each case. The result in [16], in assay [2], in assay [5], in assay [7], in assay [8] and in assay [9] was inactive. In addition, in [14], the outcome was inactive.

Consider `NC(=O)Cc1cccc2ccccc12`, for which the Potency entry in assay [1], in assay [3], in assay [4], in assay [6], in [11] and in [12] was “inactive” in each case. The Potency result in assay [13] and in assay [15] was “inactive” each time. Further, the molecule was classed as inactive in assay [16], in assay [5], in assay [7], in assay [8], in assay [9] and in assay [18]. The molecule was called inactive in [14].
